HT1080 IDH1KD tx – qHTS for induction of synthetic lethality in tumor cells producing 2HG: qHTS for the HT-1080-IDH1KD cell line; AID 686971, 2013; HT-1080 IDH1 knockdown viability, ATP luminescence, 48 h; Potency, µM (top dose mostly 46.1 µM), most hits filed as cytotoxic; 2% of 360,000 active
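Assay cells: HT-1080 with IDH1 knockdown, 750 per well, RPMI/5% FBS. Exposure: 48 h at 37 °C following 2 h pre-incubation. Read: CellTiter-Glo luminescence; fitted concentration-response, curve class assigned.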
SW480 rerep – A quantitative high throughput screen for small molecules that induce DNA re-replication in SW480 colon adenocarcinoma cells; AID 624297, 2012; Potency, µM (top dose mostly 46.1 µM), usual class: activators; SW480 DNA re-replication, Hoechst DNA content imaging, 48 h; 1.8% of 340,000 active; note: nearly all actives have a fitted effect of over 55% in size
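Quantitative HTS format with DMSO vehicle controls; 48 hr drug incubation at 37 C, then 40 min Hoechst staining and scanning imager measurement at 405 nm excitation.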
MCF10A rereplic – A quantitative high throughput screen for small molecules that induce DNA re-replication in MCF 10a normal breast cells | MCF 10A DNA re-replication, Hoechst nuclear intensity, 48 h | Potency, µM (series often up to 46.1 µM), hits mostly activators | 2.9% of 350,000 active | AID 624296, 2012; note: nearly all actives have a fitted effect of over 50% in size
KB-3-1 tox – qHTS assay for MDR1-selective chemotherapeutics: Primary screen using the parental adenocarcinoma cell KB-3-1; KB-3-1 viability, CellTiter-Glo ATP luminescence, 72 h; Potency, µM (series often up to 46.1 µM), usual class: cytotoxic; 1.4% of 400,000 active; note: nearly all actives have a fitted effect of over 60% in size
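Parental KB-3-1 adenocarcinoma cells in phenol-red-free DMEM with 10% FBS were pin-treated with compounds at several concentrations, incubated 72 h at 37 °C, and viability read by CellTiter-Glo luminescence; concentration-effect curves were fitted after normalization.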
KB-V1 MDR tox – qHTS assay for MDR1-selective chemotherapeutics: Primary screen using the drug-selected MDR subline cells KB-V1; KB-V1 MDR cells viability, CellTiter-Glo, 72 h; Potency, µM (titrated, usually from 46.1 µM), hits mostly cytotoxic; 3.4% of 400,000 active; AID 1347076, 2019; note: nearly all actives have a fitted effect of over 60% in size
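Drug-selected KB-V1 cells, grown in DMEM lacking phenol red with 10% FBS, receive compound titrations; after three days at 37 degrees C, surviving cell ATP is quantified by CellTiter-Glo luminescence and responses normalized and curve-fitted.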
HT1080NT lethal – qHTS for induction of synthetic lethality in tumor cells producing 2HG: qHTS for the HT-1080-NT fibrosarcoma cell line. HT-1080-NT fibrosarcoma viability, CellTiter-Glo ATP luminescence, 48 h. Potency, µM (highest dose often 46.1 µM), most hits filed as cytotoxic. 1.6% of 360,000 active. AID 686970, 2013;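 note: NT is the 2HG producing partner of a matched IDH1 knockdown line; nearly all actives have a fitted effect of over 55% in size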
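HT-1080-NT; 750 cells/well; 5% FBS RPMI; 48 h compound, 37 degrees C; CellTiter-Glo luminescence; curve fitting and curve-class assignment.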
Hits are given with their value; i = inactive; ? = inconclusive; nt = no result given; [ ] = another dose, or the depositor's remark. Rows were chosen to be rich in hits. Some 8% of all compounds tested hit in one or more screens of this group. Calls come from the whole dose curve; as a rule, active = well fitted curve in the direction sought with a large enough effect; inconclusive = small, poorly fitted or top-dose-only effect, or another doubt; inactive = no such curve, though single readings can be large; an effect the other way counts as inactive or inconclusive.

SMILES	HT1080 IDH1KD tx	SW480 rerep	MCF10A rereplic	KB-3-1 tox	KB-V1 MDR tox	HT1080NT lethal
O=C(N/N=C/c1ccc(O)c(O)c1O)/C(=C/c1ccc([N+](=O)[O-])cc1)NC(=O)c1ccccc1	15µM	i	i	i	i	?
Cc1cc(N=Nc2c(O)c3ccccc3[nH]c2=O)ccc1N=Nc1ccc(C(=O)N(C)C)cc1	i	i	i	i	i	i
CCC(C)NC(=O)CCSc1nc(-c2ccc3c(c2)OCO3)cc(C(F)(F)F)n1 (stereo not given)	nt	nt	nt	i	i	nt
Cc1cc2cc(CCNC(=O)c3ccc(S(=O)(=O)N4CCCC4)cc3)c(=O)[nH]c2cc1C	i	?	?	nt	nt	i
COc1ccc(C2c3c(ncn(CCCO)c3=N)Oc3ccc4ccccc4c32)cc1 (stereo not given)	21µM	?	?	?	i	21µM
Cc1nn(C)cc1CN1CCCC(C(=O)c2ccc(-c3ccccc3)c(F)c2)C1 (stereo not given)	?	i	?	i	?	?
Nc1nonc1C(=O)NCCNCc1cc(Br)ccc1OCc1ccc(F)cc1	i	i	?	11µM	?	i
Cc1cccc(C)c1NC(=O)NCCc1c[nH]c2ccccc12	nt	nt	nt	i	?	nt
Cc1nn2c(=O)cc(COC(=O)c3ccco3)nc2s1	nt	nt	nt	i	i	nt
O=S(=O)(Nc1ccc(O)c2ccccc12)c1cccs1	20.6µM	?	?	?	?	25.9µM
Cc1ccc(CSc2nc3ccccc3cc2C=O)cc1	6.51µM	2.59µM	20.6µM	8.2µM	?	5.8µM
Cc1cccc(C=Nc2ccccc2C(N)=O)c1	7.08µM	5.8µM	3.66µM	23.1µM	6.51µM	10µM
CC1CCN(Cc2cc(=O)oc3cc(O)c(Cl)cc23)CC1	i	?	15µM	i	i	i
Cc1ccc(OCC(=O)N(Cc2cccs2)C2CCS(=O)(=O)C2)cc1 (stereo not given)	i	i	i	i	?	i
Nc1c(C(=O)c2ccccc2)sc2snc(SCC(=O)c3ccccc3)c12	i	i	16.4µM	?	i	i
CCN(Cc1nc2cc(Cl)ccc2c(=O)[nH]1)C(=O)c1cc(C2CC2)nn1-c1ccccc1	i	i	16µM	i	i	i
Cc1ccccc1C(=O)Oc1cc(-c2ccc3c(c2)OCO3)cc(=O)c2c(C)oc(C)c12	nt	nt	nt	i	i	nt
CC(O)(C(=O)c1ccccc1)c1ccccc1 (stereo not given)	i	nt	nt	i	i	i
Cc1ccc(N=C2NC(=O)/C(=C/c3cn(C)c4ccccc34)S2)cc1C	i	?	20.6µM	?	?	i
Cc1nc(NCCc2ccc(F)cc2)c(C#N)c(C)c1[N+](=O)[O-]	i	?	?	i	i	i
COCCn1c(SCC(=O)NCc2ccc(F)cc2)nc2ccccc21	i	i	i	i	i	i
CC(C)(C)NCC(O)COc1c(F)cc(Br)cc1F (stereo not given)	i	i	i	i	i	i
O=C(OC1CCOC1=O)c1ccccc1C(=O)c1ccc(Cl)c([N+](=O)[O-])c1 (stereo not given)	?	?	4.6µM	i	i	i[9.24 µM]
O=C(NCc1ccco1)C1Cc2c(-c3cccc(F)c3)ccnc2O1 (stereo not given)	0.73µM	nt	nt	1.2µM	4.6µM	?
O=S(=O)(c1ccc(Cl)cc1)N1CCN(c2nc(-c3ccccc3)nc3ccccc23)CC1	nt	nt	nt	i	i	nt
SMILES	HT1080 IDH1KD tx	SW480 rerep	MCF10A rereplic	KB-3-1 tox	KB-V1 MDR tox	HT1080NT lethal
CCNC(=O)c1c(C)oc2ncn(C)c(=O)c12	nt	nt	nt	i	i	nt
CC1(C)CC(=O)/C(=C(\O)c2ccccc2)C(=NCCc2ccccc2)C1	i	i	?	i	5.8µM	i
Cc1ccccc1NC(=S)c1nc2ccccc2[nH]1	i	i	?	?	?	i
Cc1ccc(SCCNC(=O)c2ccc(C)c([N+](=O)[O-])c2)cc1	i	i	i	i	23µM	i
O=C(CN(Cc1ccc(Cl)c(Cl)c1)S(=O)(=O)c1ccccc1)N/N=C\c1ccc2c(c1)OCO2	i[9.24 µM]	?	i	?	21µM	?
O=C(NC1=NCCS1)c1ccccc1	i	i	i	i	i	i
COC(=O)c1sc(S(=O)(=O)Nc2ccc(C)c(C)c2)c(C(=O)OC)c1C	i	i	i	i	i	i
FC(F)(F)c1cc(Nc2ccccc2)nc(-c2ccccn2)n1	i	i	?	i	i	i
O=C(CN1C(=O)c2cccc3cccc1c23)Nc1ccccc1C(=O)NCc1ccco1	i	i	21µM	i	?	i
CCSc1nnc(NC(=O)CSc2nnc(Cc3cccn3C)n2-c2ccc(F)cc2)s1	i	i	?	i	16µM	i
Brc1ccc(C=C2C=c3ccccc3=C2)cc1	nt	nt	nt	i	i	nt
CC(C)N(C(=O)c1ccc2nc(-c3ccccc3)c(-c3ccccc3)nc2c1)C(C)C	i	i	?	?	23.1µM	i
Cn1cc(CN2CCC(C(=O)NC(c3ccc(F)cc3)c3ccc4ccccc4n3)CC2)c2ccccc21 (stereo not given)	16µM	nt	nt	?	?	23µM
CCc1ccccc1NC(=O)C(CC)Oc1ccccc1-c1nnc(-c2ccccc2)o1 (stereo not given)	nt	nt	nt	15µM	?	nt
Cc1cccc(C)c1OC(=O)CSc1nnc(-c2ccccc2O)o1	?	i	18µM	i	i	i
C/C(=N\NC(=O)CSc1nc(C)cc(C)n1)c1cccs1	i	i	i	i	i	i
Fc1ccc(Nc2nc(N3CCOCC3)c3ccccc3n2)cc1	i	i	?	?	16µM	i
O=c1cc(NCCc2ccccc2)c2ccccc2o1	i	i	i	?	13µM	i
COc1ccc(/C=C/C(=O)OCC(=O)c2ccccc2F)cc1	i	i	i	i	i	i
O=C1c2ccccc2NC(c2ccc(OCc3ccccc3)c(OCc3ccccc3)c2)N1Cc1ccco1 (stereo not given)	nt	nt	nt	i	i	nt
Cc1cc(/C=C2\SC(=Nc3ccc(F)cc3)NC2=O)c(C)n1-c1ccc(S(N)(=O)=O)cc1	5.17µM	8.2µM	1.64µM	6.51µM	i	6.51µM
Nc1nonc1-c1nc2ccccc2n1CC(=O)Nc1ccccc1	?	12µM	i	?	?	?
CC1CCN(c2oc(-c3cccc4ccccc34)nc2C#N)CC1	i	i	10.3µM	i	i	i

Screening data deposited in PubChem BioAssay by National Center for Advancing Translational Sciences (NCATS).
